# The list is not random: actives were taken first. Their share in the collection is about 6.2%.
# Lassa entry inh: qHTS for Inhibitors of binding or entry into cells for Lassa Virus; actives 1.2% (n = 300,000); Potency, µM (series often up to 37.9 µM), for the others: at the top dose activity change, negative = inhibition, actives largely listed as inhibitors; Lassa virus pseudotype entry inhibition, cell reporter; calls by dose curve; tested in HEK293 cells; also: potency is read from the fitted curve at half-maximal effect; nearly all actives have a fitted effect of over 50% in size
# HCMV antiviral: qHTS Assay for inhibitors of the human cytomegalovirus (HCMV); HFF cells, HCMV-luciferase reporter, 72 h; hits give low values; activity change, negative = inhibition, % at 57.5 µM; actives 4.5% (n = 410,000); AID 1259415, 2018; in the data active = activity change below about -60%; inconclusive = no clear call, values can overlap the other calls; inactive = above about -39%
#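 Cell-based, HFFs, 1000 cells/well, 16 h 37C; cpds in DMSO + HCMV-luc, MOI 1 PFU/cell; 72 h 37C; OneGlo luminescence after 5 min RT; norm. to buffer vs Salinomycin 10uM.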
# Marburg entry inh: qHTS for inhibitors of binding or entry into cells for Marburg Virus | Marburg virus pseudotyped entry inhibition, cell reporter | Potency, µM (top dose mostly 37.8 µM), for the others: at the top dose activity change, negative = inhibition, actives largely listed as inhibitors | actives 1.8% (n = 300,000) | AID 540276, 2011; calls by dose curve; tested in HEK293 cells; also: potency is read from the fitted curve at half-maximal effect
# FMDV inh: High Throughput Screening for Foot and Mouth Disease Virus Antivirals; actives 1.2% (n = 410,000); FMDV antiviral cell-based qHTS; Potency, µM (titrated, usually from 57.9 µM), for the others: at the top dose activity change, negative = inhibition, hits mostly inhibitors; calls by dose curve; tested in HEK293T cells; also: read-out not given here; potency is read from the fitted curve at half-maximal effect; nearly all actives have a fitted effect of over 45% in size
# * hit, by the source's call; ? = inconclusive; / = no result given; ! = a repeat was not active; [ ] = remark or other dose. % is scaled to controls: 0 for no effect and ±100 for the full control effect.
SMILES,Lassa entry inh,HCMV antiviral,Marburg entry inh,FMDV inh
CCc1nnc(NC(=O)C2CCN(c3ncnc4sc(C)c(C)c34)CC2)s1,/,94,/,?
O=C1C(Cl)=C(N2CCC(C(=O)O)CC2)C(=O)c2ccccc21,/,/,/,35µM*
Cc1nc2ccc(NC(=O)c3ccc(S(=O)(=O)N(C)c4ccccc4)cc3)cc2s1,?,-82*,?,22µM*
Cc1cc([N+](=O)[O-])c(C)cc1-c1ccc(/C=N/n2cnnc2)o1,16%[46.1 µM],16,12%[46.1 µM],-11%
COc1ccc(N2CC(C(=O)OCC(=O)Nc3cc(C)on3)CC2=O)cc1 (configuration not stated),14%,-3,4%[46.1 µM],14%
Cc1cc(F)ccc1NCc1ccncc1,18%,-5,1%,/
O=C(Nc1ccc2c(c1)CCC2)c1c(F)cccc1Cl,1%[46.1 µM],-61*,18%[46.1 µM],31%
COc1ccc(CCNC(=O)Cn2nnc(-c3ccc(C(F)(F)F)cc3)n2)cc1OC,-3%[46.1 µM],-38,-9%[46.1 µM],-28%
CCCn1c(=O)c2ccccc2n2c(=S)[nH]nc12,21%[46.1 µM],-10,-6%[46.1 µM],-14%
COc1ccc(C(=O)OCCCOC(=O)c2ccc(OC)cc2OC)c(OC)c1,-14%,0,12%,-13%
Cc1c(C(=O)N2CCc3ccccc3C2)sc2nc(-c3ccccc3)cn12,8%,-15,-1%,6%
CC1(CCc2ccc3c(c2)OCO3)NCCc2c1[nH]c1ccccc21 (configuration not stated),/,-87*,/,-23%
COc1ccc(Br)cc1CNC(=O)c1ccc2c(c1)N(Cc1ccc(C)cc1)CCS2,/,?,-19%[46.1 µM],4%
O=C(c1ccc(S(=O)(=O)c2ccc(F)cc2)c([N+](=O)[O-])c1)N1CCCCCC1,?,?,?,13µM*
O=C(NCCN1CCC(n2c(=O)[nH]c3ccccc32)CC1)c1ccc(F)c(C(F)(F)F)c1,/,-5,/,-28%
O=C1/C(=C/c2cccs2)SC(=S)N1CCC(=O)N1CCCCC1CCO (configuration not stated),16%[46.1 µM],-96*,?,0%
CCCCC[C@H](O)c1cccc(OCc2ccc3ccccc3n2)c1,/,/,-31%,/
c1csc(-c2nnc(NC3CCCCC3)c3ccccc23)c1,-17%,39,?,40µM*
COCCCNC(=O)c1ccc(CSc2nc3cccnc3n2Cc2ccc(OC)cc2)cc1,-15%[46.1 µM],100,/,-9%
COc1cccc(/C=N/NC(=O)CSc2cccc3cccnc23)c1,/,-92*,/,?
COC(C(=O)Nc1ccc(F)cc1)c1ccccc1 (configuration not stated),0%,-13,-20%,19%
CC(C)c1cccc(C(C)C)c1NC(=O)c1ccc(OCC(=O)NCc2ccccc2)cc1,-19%,/,3%,/
CCCNC(=O)c1csc(Nc2cccc3ccccc23)n1,/,79,/,-13%
Cc1nn(Cc2c(Cl)cccc2Cl)c(C)c1NC(=O)c1cc(C(C)C)on1,/,-98*,/,-9%
COc1cccc2c1C(CO)N1C(C#N)C3CC(C(=O)O)C(C1C2)N3C (configuration not stated),/,-77*,/,-22%
SMILES,Lassa entry inh,HCMV antiviral,Marburg entry inh,FMDV inh
CC(C)c1c(C(=O)N/N=C/c2ccncc2)nnn1-c1nonc1N,/,0,/,-29%
CCn1nc(C)cc1-c1nnc(Sc2ncc([N+](=O)[O-])s2)n1C,/,-96*,/,28µM*
O=C(OCC(=O)N1CCN(C(=O)c2ccco2)CC1)c1ccccc1OCc1ccccc1,1%,9,-1%,0%
O=C(c1cccc(NS(=O)(=O)c2cccc(C(F)(F)F)c2)c1)N1CCOCC1,-2%,-62*,8%,17%
CC(=O)N(/N=C/c1ccc([N+](=O)[O-])o1)c1nc2ccccc2c(=O)n1-c1ccccc1,/,-64*,/,-2%
OCCC1CN(Cc2c(O)ccc3ccccc23)CCN1CCc1ccccc1 (configuration not stated),-3%[46.1 µM],11,4%[46.1 µM],-11%
CC(=O)c1c(C)oc2ccc(N(C(C)=O)S(=O)(=O)c3cccc4cccnc34)cc12,?,-79*,?,?
CCOC(=O)c1cccc(NC(=O)C2CCN(S(=O)(=O)c3ccc4c(c3)oc(=O)n4C)CC2)c1,-5%[46.1 µM],-103*,-21%[46.1 µM],-15%
COc1ccc(Nc2nc(-c3c(C)nc4ncccn34)cs2)cc1,/,-98*,/,?
Cc1nn(Cc2ccccc2Cl)c(C)c1NC(=O)c1cc(C(C)C)on1,?,-27,?,-9%
C=CCNC(=S)N1Cc2ccccc2-n2nncc2C1,/,0,/,-21%
c1ccc2c(c1)ncn2CCCCOc1ccc2c(c1)CCC2,8%,11,-19%,-25%
Cc1ccc(Nc2nc(-c3ccc(S(=O)(=O)N4CCOCC4)cc3)cs2)cc1Cl,-5%,-74*,?,?
COc1ccc(CN2CCN(CCCc3ccccc3)C(CCO)C2)c(OC)c1 (configuration not stated),/,34,/,-21%
COc1cccc(CNC(=O)Cn2cccc2C(=O)c2ccccc2C)c1,14%[46.1 µM],4,6%[46.1 µM],10%
O=C(C#Cc1ccccc1)c1ccccc1,/,-84*,/,?
O=C1C(Cl)=C(NC(=O)c2ccccc2)C(=O)C(Cl)=C1NC(=O)c1ccccc1,?,?,?,28µM*
COc1ccc(C(=O)Nc2ccc3nc4c(c(Nc5ccc(OC)c(OC)c5)c3c2)CCCC4)c(OC)c1,-11%[46.1 µM],-92*,?,-17%
COCCn1c(SCC(=O)Nc2nc(C)c(Cl)cc2Cl)nc2ccccc21,23µM*,?,?,-2%
CCC1(CC)C(=O)C2=C3C1[C@H](C(=O)OC)C=C(C(=O)OC)C[C@H]3[C@H]1C(=O)NC(=O)[C@H]1[C@H]2C (some centres not stated),/,-2,/,-15%
Cc1cccc(C(=O)Nc2ccc(NC(=O)c3cccc(C)c3)cc2)c1,/,-28,/,0%
CC(C)c1ccc(CNc2nc3nc4c(c(=O)n3[nH]2)CCC4)cc1,8%[46.1 µM],-28,-1%[46.1 µM],-7%
CCCCn1c(CN2CCN(c3cccc(Cl)c3)CC2)nc2c1c(=O)n(C)c(=O)n2C,-1%,-89*,?,-21%
C=CCN=C1NN=C(c2cc(C)n(CC=C)c2C)CS1,?,-88*,?,18µM*
COc1ccc(C2CC(c3ccc(F)cc3)=NN2c2ccccc2)cc1OC (configuration not stated),?,77,3%,31%
SMILES,Lassa entry inh,HCMV antiviral,Marburg entry inh,FMDV inh
CC(=O)c1c(N2CCCC2)nc(=S)n(-c2ccccc2)c1C,1%,-74*,-24%,/
O=C(Nc1cccc(C(=O)Nc2ccc(S(=O)(=O)O)c3cc(S(=O)(=O)O)cc(S(=O)(=O)O)c23)c1)Nc1cccc(C(=O)Nc2ccc(S(=O)(=O)O)c3cc(S(=O)(=O)O)cc(S(=O)(=O)O)c23)c1,?,/,?,-13%
Cc1cccc(CNCCc2c[nH]c3ccccc23)c1,?,-99*,10µM*,1%
O=C(NCc1nc2ccccc2[nH]1)C1=C[C@@H](c2ccccc2)C[C@@H](OCCCCO)O1,/,-22,/,-14%
COc1ccccc1C1C(C#N)=C(N)Oc2c1oc(CO)cc2=O (configuration not stated),-25%[46.1 µM],31,5%[46.1 µM],0%
CC(Oc1ccccc1)C(=O)Nc1nnc(S(=O)(=O)N2CCCCCC2)s1 (configuration not stated),-4%[46.1 µM],-69*!,/,-9%
CN1C(=O)N(C)C(=O)C2(Cc3cc([N+](=O)[O-])ccc3N3CCN(C(=O)c4ccccc4)CC32)C1=O (configuration not stated),/,-24,10%[46.1 µM],-10%
